Reference: PubChem BioAssay (EPA / NIEHS)
Records with an inconclusive call do not appear. Where a structure was tested more than once in an assay, its records may differ in their call. Active and inactive are the calls of the source. Rule for the calls, unless noted: active = hit-call score of the fitted dose curve at least 0.9, where 1 is the maximum; inconclusive = response in the unintended direction; inactive = score below 0.9.

Assays:
[1] = target: Estrogen receptor (Homo sapiens) (UniProt P03372); test: OT_ERa_GFPERaERE_0120: Odyssey Thera (OT) 2-hour HeLa Transcription Induction Assay for Estrogen Receptor (AID 2283382)
Estrogen receptor (Homo sapiens), sequence (P03372 whole entry, looked up): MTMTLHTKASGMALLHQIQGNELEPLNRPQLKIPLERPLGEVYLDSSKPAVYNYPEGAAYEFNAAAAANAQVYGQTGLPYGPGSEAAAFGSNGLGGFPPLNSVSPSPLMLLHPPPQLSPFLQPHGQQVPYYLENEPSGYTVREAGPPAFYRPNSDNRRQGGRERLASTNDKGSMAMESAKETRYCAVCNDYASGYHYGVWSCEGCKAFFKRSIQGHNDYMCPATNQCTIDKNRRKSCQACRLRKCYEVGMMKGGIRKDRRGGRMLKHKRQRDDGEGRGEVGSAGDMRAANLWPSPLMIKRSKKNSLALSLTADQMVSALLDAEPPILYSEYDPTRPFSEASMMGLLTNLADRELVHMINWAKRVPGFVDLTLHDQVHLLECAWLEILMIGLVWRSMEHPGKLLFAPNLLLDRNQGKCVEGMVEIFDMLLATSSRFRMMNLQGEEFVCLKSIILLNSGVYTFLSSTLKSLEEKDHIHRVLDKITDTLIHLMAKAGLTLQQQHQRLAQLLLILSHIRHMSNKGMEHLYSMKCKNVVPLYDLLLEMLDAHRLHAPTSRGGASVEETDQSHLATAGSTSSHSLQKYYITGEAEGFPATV
Procedure, shortened: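 Cells (human cervical HeLa) receive compound, incubate 2 hours, then are imaged for fluorescent reporter induction. Images are quantified by high content analysis, and activity is fitted as gain of signal against DMSO.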

[2] = target: Bile acid receptor (Homo sapiens) (UniProt Q96RI1); test: OT_FXR_FXRSRC1_1440: Odyssey Thera (OT) 24-hour HEK293T Protein-Complementation Assay for Farnesoid X receptor/SRC-1 Co-activator (AID 2283384)
Bile acid receptor (Homo sapiens), sequence (Q96RI1 whole entry, looked up, the tested form may be a part): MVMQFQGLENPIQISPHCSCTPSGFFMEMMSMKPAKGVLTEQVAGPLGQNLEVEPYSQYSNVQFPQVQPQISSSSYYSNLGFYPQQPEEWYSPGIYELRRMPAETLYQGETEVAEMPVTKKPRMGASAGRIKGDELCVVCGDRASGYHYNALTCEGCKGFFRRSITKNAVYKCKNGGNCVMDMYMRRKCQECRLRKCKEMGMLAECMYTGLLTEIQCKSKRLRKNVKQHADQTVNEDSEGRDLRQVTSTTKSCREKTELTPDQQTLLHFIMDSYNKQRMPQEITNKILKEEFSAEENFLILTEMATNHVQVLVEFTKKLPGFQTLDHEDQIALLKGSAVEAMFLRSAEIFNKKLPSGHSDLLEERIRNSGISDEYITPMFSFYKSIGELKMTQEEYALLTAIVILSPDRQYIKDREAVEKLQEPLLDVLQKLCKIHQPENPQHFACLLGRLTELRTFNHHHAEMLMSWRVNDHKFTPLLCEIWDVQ
Procedure, shortened: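 Measures ligand-driven FXR–SRC-1 co-activator recruitment in HEK293T via fragment complementation, fluorescence intensity at 24 h. DMSO served as negative control and baseline for gain-of-signal fitting.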

[3] = target: Retinoic acid receptor RXR-alpha (Homo sapiens) (UniProt P19793); test: OT_NURR1_NURR1RXRa_0480: Odyssey Thera (OT) 8-hour HEK293T Protein Complementation Assay for Nurr1/retinoid X receptor (RXR) (AID 2283385)
Retinoic acid receptor RXR-alpha (Homo sapiens), sequence (P19793 whole entry, looked up, the tested form may be a part): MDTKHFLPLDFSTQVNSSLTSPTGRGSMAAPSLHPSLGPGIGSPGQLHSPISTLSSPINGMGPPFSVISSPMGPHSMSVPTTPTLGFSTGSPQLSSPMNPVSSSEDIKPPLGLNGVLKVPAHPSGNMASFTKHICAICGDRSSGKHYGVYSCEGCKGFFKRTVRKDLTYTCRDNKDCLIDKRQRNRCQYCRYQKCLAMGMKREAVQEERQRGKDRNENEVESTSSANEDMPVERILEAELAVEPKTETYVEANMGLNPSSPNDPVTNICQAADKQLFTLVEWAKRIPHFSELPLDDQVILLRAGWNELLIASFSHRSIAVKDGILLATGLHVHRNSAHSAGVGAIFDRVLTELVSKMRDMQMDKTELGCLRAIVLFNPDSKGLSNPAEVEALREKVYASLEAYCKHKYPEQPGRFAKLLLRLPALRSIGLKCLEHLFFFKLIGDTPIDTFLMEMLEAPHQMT
Procedure, shortened: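 Interaction of bait and prey reconstitutes a functional reporter, whose fluorescence was measured in HEK293T cells dosed with compound for 8 hours. Signal gain relative to DMSO defined the single endpoint.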

[4] = target: Retinoic acid receptor RXR-alpha (Homo sapiens) (UniProt P19793); test: OT_NURR1_NURR1RXRa_1440: Odyssey Thera (OT) 24-hour HEK293T Protein Complementation Assay for Nurr1/retinoid X receptor (RXR) (AID 2283386)
Procedure, shortened: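 Steps: fragment-tagged Nurr1 and RXRα expressed in HEK293T; compounds added; after 24 h, complemented reporter quantified by fluorescence intensity; signal increase over DMSO fitted as the single endpoint.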

[5] = target: Peroxisome proliferator-activated receptor gamma (Homo sapiens) (UniProt P37231); test: OT_PPARg_PPARgSRC1_0480: Odyssey Thera (OT) 8-hour Protein-Complementation Assay for Peroxisome Proliferator-activated Receptor Gamma / SRC-1 Co-activator (AID 2283387);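 note: nuclear to cytoplasmic split Venus YFP fluorescence ratio reporting PPARg SRC-1 interaction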
Peroxisome proliferator-activated receptor gamma (Homo sapiens), sequence (P37231 whole entry, looked up, the tested form may be a part): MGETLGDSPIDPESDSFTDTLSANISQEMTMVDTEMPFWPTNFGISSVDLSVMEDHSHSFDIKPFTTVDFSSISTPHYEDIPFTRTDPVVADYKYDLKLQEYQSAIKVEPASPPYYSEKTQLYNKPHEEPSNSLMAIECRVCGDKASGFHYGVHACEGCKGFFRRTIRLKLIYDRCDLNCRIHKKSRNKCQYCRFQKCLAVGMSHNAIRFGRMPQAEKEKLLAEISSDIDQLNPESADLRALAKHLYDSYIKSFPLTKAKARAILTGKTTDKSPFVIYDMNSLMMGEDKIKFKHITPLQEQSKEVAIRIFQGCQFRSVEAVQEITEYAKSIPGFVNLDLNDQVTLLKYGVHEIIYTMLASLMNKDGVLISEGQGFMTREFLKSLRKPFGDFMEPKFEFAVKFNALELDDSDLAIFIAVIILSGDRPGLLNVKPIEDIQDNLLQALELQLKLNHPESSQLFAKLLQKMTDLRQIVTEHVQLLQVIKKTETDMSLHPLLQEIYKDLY
Procedure, shortened: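 Split-YFP (IFP1/IFP2) PPARg/SRC-1 reporter, HEK293T, 37 °C, 5% CO2; 8 h compound; formaldehyde fix + Draq5; high-content imaging, N/C ratio, ≥350 cells/image, positive direction vs DMSO.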

[6] = target: Peroxisome proliferator-activated receptor gamma (Homo sapiens) (UniProt P37231); test: OT_PPARg_PPARgSRC1_1440: Odyssey Thera (OT) 24-hour Protein-Complementation Assay for Peroxisome Proliferator-activated Receptor Gamma/ SRC-1 Co-activator (AID 2283388);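 note: nuclear to cytoplasmic ratio of reconstituted Venus YFP fluorescence in fixed imaged cells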
Procedure, shortened: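 Protein-fragment complementation between PPARg and coactivator SRC-1 was measured by fluorescence imaging in transiently transfected HEK293T cells after 24 h treatment. Signal was quantified as N/C ratio in the 488 nm channel, with DMSO as negative control.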

[7] = CEETOX_H295R_11DCORT: CeeTox H295R High-throughput Steroidogenesis Assay for 11-Deoxycortisol (11DCORT) (AID 2283432; active = hit-call score of the fitted dose curve at least 0.9, where 1 is the maximum; inactive = score below 0.9;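 for AC50: human adrenal H295R cells prestimulated with 10 µM forskolin for 48 h; 11-deoxycortisol secreted into the medium measured by LC-MS/MS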); details: actives raise or lower the signal
Procedure, shortened: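 Steroidogenesis in human H295R cells: 48 h chemical exposure after forskolin priming, 11-deoxycortisol measured by LC-MS/MS.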

[8] = CEETOX_H295R_OHPREG: CeeTox H295R High-throughput Steroidogenesis Assay for OH-Pregnenolone (OHPREG) (AID 2283434; active = hit-call score of the fitted dose curve at least 0.9, where 1 is the maximum; inactive = score below 0.9); details: actives raise or lower the signal
Procedure, shortened: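 H295R, 10 uM forskolin pre-stim 48 h; test chemical 48 h, 0.1% DMSO final. MTBE extraction, reverse-phase C18 HPLC-ESI+ MS/MS of medium. Gain/loss vs DMSO; viability by MTT in same wells.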

[9] = CEETOX_H295R_OHPROG: CeeTox H295R High-throughput Steroidogenesis Assay for OH-Progesterone (OHPROG) (AID 2283435; active = hit-call score of the fitted dose curve at least 0.9, where 1 is the maximum; inactive = score below 0.9;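 for AC50: human adrenal H295R cells primed 48 h with 10 µM forskolin; 17alpha-hydroxyprogesterone secreted into medium measured by HPLC-MS/MS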); details: actives raise or lower the signal
Procedure, shortened: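 Steps: seed H295R cells and adhere overnight; stimulate with 10 uM forskolin for 48 h; replace with chemical-containing medium (0.1% DMSO) for 48 h; extract medium with MTBE; quantify 17alpha-hydroxyprogesterone by reverse-phase C18 HPLC-MS/MS against a 7-point curve.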

[10] = target: Bile acid receptor (Homo sapiens) (UniProt Q96RI1); test: OT_FXR_FXRSRC1_0480: Odyssey Thera (OT) 8-hour HEK293T Protein-Complementation Assay for Farnesoid X receptor/SRC-1 Co-activator (AID 2283383)
Procedure, shortened: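 PCA, HEK293T, 8 h compound exposure; FXR–SRC-1 binding reconstitutes split reporter; fluorescence intensity; positive-direction fit vs DMSO.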

Measured: AC50

CCN(Cc1cccnc1)C(=O)c1cccc(Cl)c1[C@]1(C)C(=O)N(Cc2ccc(OC)cc2OC)c2ccc(Cl)cc21
active: [2] 0.59 µM
inactive: [1] | [3] | [4] | [5] | [6]

CCCCCCCCOC(=O)c1cc(O)c(O)c(O)c1
active: [1] 3.33 µM | [4] 68.5 µM
inactive: [3] | [4] | [5] | [6] | [7] | [8] | [9]

CCN(CC)C(=O)c1cc(S(=O)(=O)Cc2ccccc2)c(N2CCC(c3ccccc3)CC2)cc1N(CC)CCN(C)C
inactive: [5] | [6]
active: [1] 19 µM | [2] 4.38 µM | [3] 4.48 µM | [4] 4.48 µM

O=C(O)c1ccccc1C(=O)OCc1ccccc1
inactive: [1] | [2] | [3] | [4] | [5] | [6]

NCc1cccc(C2CCN(C(=O)c3ccc(C#Cc4ccccc4F)o3)CC2)c1
inactive: [2] | [5] | [6]
active: [1] 12 µM

O=C=NCCCCCCN=C=O
inactive: [1] | [2] | [3] | [4] | [5] | [6]

Clc1cc(Cl)c2c(c1)N=C1CCCCCN1C2
not listed: [10]
inactive: all other assays above

O=C(OCCCCCCOC(=O)c1ccccc1)c1ccccc1
inactive: [1] | [2] | [3]

CC[C@H](NC(=O)c1cc(F)ccc1NS(=O)(=O)c1cccc2cccnc12)c1ccccc1
inactive: [1] | [2] | [3] | [4] | [5] | [6]

CCCCCc1ccc(N)cc1
inactive: [1] | [3] | [4] | [5] | [6]

O=C(Nc1ccc(Cl)cc1)Nc1ccc(Cl)c(Cl)c1
active: [3] 12.5 µM | [7] 0.599 µM | [8] 0.5 µM | [9] 0.418 µM
not listed: [10]
inactive: all other assays above

CCCOC(=O)c1cc(O)c(O)c(O)c1
inactive: [1] | [2] | [3] | [4] | [5] | [6]

O=C(O)c1ccccc1-n1cc(C(=O)O)c(=O)c2cc(Nc3c(F)cc(F)cc3Cl)c(Cl)cc21
inactive: [1] | [2] | [3] | [4] | [5] | [6]

CCCCCCCCOc1ccc(C(=O)c2ccccc2)c(O)c1
inactive: [1] | [2] | [3] | [5] | [6]

COc1cc(C(=O)NC2CCN(C)CC2)ccc1Nc1ncc2c(n1)N(C1CCCC1)CC(F)(F)C(=O)N2C
active: [2] 11 µM | [3] 10.9 µM | [4] 11 µM
inactive: [1] | [5] | [6]

Cc1ccc2oc(CN(Cc3ccccc3)C(=O)Nc3c(F)cc(F)cc3F)c(-c3ccc(Cl)cc3)c2c1
active: [9] 4.83 µM
not listed: [3] | [4] | [10]
inactive: all other assays above

COc1cccc([C@H](O)C2CCN(CCc3ccc(F)cc3)CC2)c1OC
active: [7] 27 µM | [8] 1.81 µM | [9] 19.7 µM
not listed: [10]
inactive: all other assays above

OCCO
inactive: [1] | [2] | [4] | [5] | [6]

Cc1c2ccccc2c(C)c2c1ccc1ccccc12
not listed: [4] | [10]
inactive: all other assays above

CCCCCCCCCCCO
inactive: [1] | [2] | [3] | [4] | [5] | [6]

c1ccc(C[n+]2cccc3ccccc32)cc1
inactive: [1] | [10] | [2] | [5] | [6]

Cc1cc2c(cc1C(F)(F)F)N(C(=O)Nc1ccc(Oc3cccnc3C)nc1)CC2
inactive: [1] | [4] | [5] | [6]
active: [2] 4.55 µM | [3] 29.2 µM | [7] 0.381 µM | [8] 0.495 µM | [9] 0.591 µM

CCOC(=O)O[C@H](C)OC(=O)c1ccc2c(c1)cc(C(=O)NC1CCN(C(C)C)CC1)n2Cc1cc(-c2ccc(Cl)s2)on1
inactive: [5] | [6]
active: [1] 23.8 µM | [2] 74.9 µM

CCN(Cc1cccc(S(=O)(=O)O)c1)c1ccc(C(=C2C=CC(=[N+](CC)Cc3cccc(S(=O)(=O)O)c3)C=C2)c2ccccc2S(=O)(=O)[O-])cc1
inactive: [1] | [3] | [4] | [5] | [6]
active: [4] 46.6 µM

Cc1oc2c(NC(=O)c3c(Cl)cccc3Cl)cccc2c1C(C)(C)O
inactive: [1] | [5] | [6]
active: [2] 13.5 µM | [3] 12.6 µM | [7] 3.01 µM | [8] 1.42 µM | [9] 3.07 µM

CN1C(=O)N(c2ccccc2Br)Cc2cnc(Nc3ccc4c(c3)OCC(CO)O4)nc21 (centres undefined)
active: [10] 0.34 µM | [2] 0.54 µM | [3] 0.714 µM | [7] 0.723 µM
not listed: [5]
inactive: all other assays above

O=CCCCC=O
active: [3] 50 µM
inactive: [1] | [2] | [4] | [5] | [6]

CCCCCCCCCCCCO
inactive: [1] | [2] | [3] | [5] | [6]

OC12N=C(c3ccccc3)SC1Cc1cc(Cl)ccc12 (centres undefined)
active: [2] 31.4 µM | [4] 30 µM | [7] 32.8 µM
not listed: [10]
inactive: all other assays above

O=C(O)Cn1c(=O)n(Cc2ccc(Br)cc2F)c(=O)c2ccc(Cl)cc21
inactive: [1] | [2] | [3] | [4] | [5] | [6] | [7] | [8] | [9]
active: [6] 49.7 µM

CC(C)(C)c1csc(-c2cc3cc(OCc4ccccc4CC(=O)O)ccc3o2)n1
active: [2] 69.8 µM | [3] 2.97 µM | [4] 29.1 µM
inactive: [1] | [5] | [6]

CC(C)(C)c1cc(/C=C2\SC(N)=NC2=O)cc(C(C)(C)C)c1O
active: [2] 50 µM | [5] 77.1 µM | [6] 66 µM | [9] 0.67 µM
inactive: [1] | [3] | [4] | [5] | [6] | [7] | [8]

CN(C[C@@H](CC[N+]12CCC(C3CCCCC3)(CC1)CC2)c1ccc(Cl)c(Cl)c1)C(=O)c1cc(C(F)(F)F)cc(C(F)(F)F)c1
inactive: [1] | [5] | [6]
active: [2] 78.1 µM
